Laboratory results as given in PubChem BioAssay (NCATS).
Results filed as inconclusive are left out. The source made the active and inactive calls. Unless noted, calls follow the shape of the dose curve; as a rule, active = well fitted curve in the direction sought with a large enough effect; inconclusive = small, poorly fitted or top-dose-only effect, or another doubt; inactive = no such curve, though single readings can be large; an effect the other way counts as inactive or inconclusive.

Tests used:
[1] = qHTS for ATAD5 Agonist screened against the NCATS CANVASS Library (AID 1347367)
Outline: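 Genotoxicity via ATAD5-luciferase luminescence after 16 h compound exposure (11-point series) at 37C in HEK293T-ATAD5 cells. CellTiter-Fluor viability read precedes the luminescence read; MMS serves as positive control.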

[2] = MCF7 Cancer Cell Toxicity qHTS against the NCATS CANVASS Library (AID 1347369)
Outline: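 Cytotoxicity was measured as CellTiterGlo luminescence (ATP) after 72 h at 37 °C. The cells were MCF7 at 500 per well, with an 11-point compound concentration series.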

[3] = qHTS for ATAD5 Antagonist screened against the NCATS CANVASS Library (AID 1347370)
Outline: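 HEK293T cells with stably integrated ATAD5-luciferase reporter, 2000/well, 5 h attachment; compounds plus 10 µM 5-fluorouridine, 16 h at 37 °C. Luciferase luminescence read, with CellTiter-Fluor viability read first.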

[4] = molecular target: Nuclear receptor subfamily 1 group I member 3 (Homo sapiens) (UniProt Q14994); assay: qHTS for Constitutive Androstane Receptor (CAR) Antagonist screened against the NCATS CANVASS Library (AID 1347372)
Chain of Nuclear receptor subfamily 1 group I member 3 (Homo sapiens) (Q14994 whole entry, looked up): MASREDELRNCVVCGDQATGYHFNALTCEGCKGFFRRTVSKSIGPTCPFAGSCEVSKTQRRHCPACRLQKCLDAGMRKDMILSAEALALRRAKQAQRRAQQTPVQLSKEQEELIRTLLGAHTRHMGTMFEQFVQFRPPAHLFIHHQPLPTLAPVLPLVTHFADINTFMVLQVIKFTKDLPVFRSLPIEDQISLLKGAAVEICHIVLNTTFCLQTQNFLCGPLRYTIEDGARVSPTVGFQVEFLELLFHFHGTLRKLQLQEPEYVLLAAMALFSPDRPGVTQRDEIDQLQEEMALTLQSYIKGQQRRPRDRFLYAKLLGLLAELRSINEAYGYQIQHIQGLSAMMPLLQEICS
Outline: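 HepG2-CYP2B6-hCAR double-stable cells plated, 4hr attach; cpd pin-transferred; CITCO 50 nM final; 24hr 37C/5% CO2; CellTiter-Fluor 1hr (fluorescence), then ONE-Glo luminescence.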

[5] = molecular target: Nuclear receptor subfamily 1 group I member 3 (Homo sapiens) (UniProt Q14994); assay: qHTS for Constitutive Androstane Receptor (CAR) Agonist screened against the NCATS CANVASS Library (AID 1347373)
Outline: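 HepG2-hCAR-CYP2B6 cells, 2500/well, attached 4hr; cpd + PK11195 1.5uM final; 24hr 37C 5% CO2. CellTiter-Fluor viability read, then ONE-Glo luminescence for CAR activation.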

[6] = qHTS for Hypoxia signaling pathway (HIF-1) antagonists against the NCATS CANVASS Library (AID 1347374)
Outline: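 HRE-bla ME-180 cells in medium with 0.5% dialyzed FBS received compounds (11-point series) plus CoCl2 (60 uM addition stock) for 17 hrs at 37C. Beta-lactamase activity read with CCF4 (405 nm ex, 460/530 nm em); CellTiter-Glo viability measured in same wells.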

[7] = 10-beta competent E. coli microbial cell viability qHTS against the NCATS CANVASS Library (AID 1347376)
Outline: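 E. coli 10-beta, 0.2 OD; cpds 11-pt; o/n 37C, 5% CO2; BacTiter-Glo 20 min RT; luminescence (ATP) = viable cells. Daunomycin ctrl.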

[8] = qHTS for H2AX Agonists against the NCATS CANVASS Library (AID 1347378)
Outline: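 Phospho-H2AX (S139) in CHO-K1 lysates measured by HTRF, reported as 665/615 nm emission ratio after 24 hr antibody incubation at room temperature. Cells were first treated with a compound series for 3 hr at 37C (0.76% DMSO final).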

[9] = qHTS for Inflammasome Signaling Inhibitors: IL-1-beta AlphaLISA screen against the NCATS CANVASS Library (AID 1347379)
Outline: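 THP-1 cells pretreated 1 hr with compound (up to 57.5 uM final), then stimulated with LPS (250 ng/mL final) and ATP (1.25 mM final). Secreted IL-1B measured by AlphaLISA after 16 hr; glyburide as positive control.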

[10] = qHTS for Antimalaria activity screened against the NCATS CANVASS Library (AID 1347380)
Outline: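 Dd2 strain, infected erythrocytes 2.5% Hct final / 0.3% parasitemia. 11-pt qHTS titration, 72 h, 37C, 5% O2, 5% CO2. Lysis buffer + SYBR Green, 18 h, fluorescence 485/535 nm.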

[11] = Inflammasome Signaling qHTS Counterscreen: IL-1-beta AlphaLISA counterscreen against the NCATS CANVASS Library (AID 1347381)
Outline: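 Cell-free interference check: compounds added to medium spiked with 4 pg purified IL-1β. Anti-IL-1β acceptor beads (6 ug/mL) with 0.6 nM biotinylated antibody added for 1 h at RT, then streptavidin donor beads (24 ug/mL) for 30 min in the dark. AlphaLISA read at 680/615 nm.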

[12] = Cytotoxicity qHTS for assessment of Hepg2 cells membrane integrity screened against the NCATS CANVASS Library (AID 1347387)
Outline: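 qHTS, 11-pt conc. series, 0.59 nM - 46 uM final; HepG2 2000 cells/well, overnight attachment; 5 hr compound exposure 37C/5% CO2; CytoTox-ONE, 10 min RT; fluorescence ex560/em590 = LDH from damaged membranes.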

[13] = qHTS for Activators of p53 Stress Response Pathway screened against the NCATS CANVASS Library (AID 1347388)
Outline: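 Beta-lactamase reporter driven by p53 response elements in HCT-116 cells, read as the 460 nm/530 nm emission ratio after CCF4 loading, following 16 h of exposure to an 11-point series. Cell viability was measured in the same wells by CellTiter-Glo luminescence.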

[14] = qHTS assay for small molecule disruptors of mitochondrial membrane potential screened against the NCATS CANVASS Library (AID 1347389)
Outline: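 HepG2, 2,000 cells/well, attached overnight; compound 1 hr, 37C, 5% CO2; Mito-MPS dye 30 min, 37C; fluorescence 535 nm (monomer) and 590 nm (aggregate); decreased 590/535 ratio = depolarization.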

[15] = Secretion counterscreen for inhibitors of the SERCaMP assay screened against the NCATS CANVASS Library (AID 1347390)
Outline: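 Counterscreen for secretory-pathway interference: after 4 h attachment, SH-SY5Y-GLuc cells were exposed 20 hours to compounds (final 0.001 - 77 uM), then coelenterazine added and GLuc luminescence recorded; Brefeldin A served as control.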

[16] = qHTS for activators of dead-cell proteases activity screened against the NCATS CANVASS Library (AID 1347392)
Outline: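 Compounds are pin-transferred onto attached HepG2 cells, giving 11 final concentrations. After 5 h at 37C, AAF-aminoluciferin reagent is added and luminescence is recorded at room temperature.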

[17] = qHTS for inhibitors of ER calcium dysfunction: SERCaMP assay screened against the NCATS CANVASS Library (AID 1347393)
Outline: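 Thapsigargin-induced ER calcium depletion drives GLuc-SERCaMP secretion from SH-SY5Y cells; compounds given 16 h beforehand were scored by lowered coelenterazine luminescence after 4 h challenge.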

[18] = Vero-766 cells viability qHTS against the NCATS CANVASS Library: Counterscreen for Zika virus inhibition assay (AID 1347394)
Outline: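 CellTiter Glo luminescence measured cytotoxicity after 72 h at 37C in uninfected Vero 766 cells, plated at 1000 cells/well. Compounds were applied in an 11-point series. Wells without cells defined 100% inhibition.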

[19] = qHTS for inhibitors of Wild type Zika virus screened against the NCATS CANVASS Library (AID 1347396)
Outline: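 Using ATP-based luminescence (CellTiter Glo), this screen scores rescue of Vero 766 cells from wild-type Zika killing at 72 h post-infection. Compounds are tested in a concentration series.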

[20] = Viability qHTS for inhibitors of the SERCaMP assay screened against the NCATS CANVASS Library (AID 1347400)
Outline: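 SH-SY5Y SERCaMP MJH297 cells, 1000/well; 4 h settle, 37C/5% CO2; pin-transferred cpds; 48 h; CellTiter-Glo lum. Pos ctrl bortezomib 0.0001 - 4.6 uM.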

[21] = Redox Reaction Profiling qHTS: Assay Interference Panel against the NCATS CANVASS Library (AID 1347401)
Outline: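 Cell-free redox surrogate: 5 uM resazurin + 200 uM DTT, 50 mM HEPES pH 7.3/50 mM NaCl; cpds pinned, 11-pt qHTS; Ex525/Em598 read t0 and t=15 min, dark.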

[22] = qHTS for inhibitors of Rabies Virus screened against the NCATS CANVASS Library (AID 1347402; calls by dose curve)
[23] = Primary qHTS for small molecule stabilizers of the endoplasmic reticulum resident proteome: Secreted ER Calcium Modulated Protein (SERCaMP) assay (AID 1508630)
Outline: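 GLuc-SERCaMP-expressing SH-SY5Y cells, pretreated 16 h with compound, are challenged with thapsigargin to empty ER calcium stores; after 4 h, coelenterazine is added directly to the medium and luminescence is imaged.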

Measured: Potency

NCCc1ccccc1
inactive: [1] | [2] | [3] | [4] | [5] | [6] | [7] | [8] | [9] | [10] | [11] | [12] | [13] | [14] | [15] | [16] | [17] | [18] | [19] | [20] | [21] | [22] | [23]
